Test results: the supplement of paper PMC6897291
Where a name gives a salt, the structure may show the parent alone.

System: U-2932
Experiment: growth inhibition by drug plus 177Lu-lilotomab satetraxetan (1 - RLU/untreated control) (fraction); higher = stronger inhibition
Settings: 1000 nM; time (day): 4; 177Lu-lilotomab satetraxetan 1 ug/ml
Summary of the method: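 Growth inhibition was calculated from RealTime-Glo RLU against untreated no-drug wells. Values equal 1 − RLU/mean of 48 untreated no-drug wells per plate, read daily from day 3 after 1 h at 37°C. RIVA and U-2932 cells, with or without 18 h pretreatment by a radiolabelled anti-CD37 antibody conjugate (~600 MBq/mg; 0.5 µg/ml RIVA, 1 µg/ml U-2932), were washed and plated at 3,000 cells/well on compound-printed plates at 10/100 nM (RIVA) or 10/1,000 nM (U-2932).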

First: CNCc1ccc(-c2[nH]c3cc(F)cc4c3c2CCNC4=O)cc1
Second: NC(=O)c1ccc(-c2nc(-c3ccccn3)c(-c3ccc4c(c3)OCO4)[nH]2)cc1
The “growth inhibition by drug plus 177Lu-lilotomab satetraxetan” value (“growth inhibition” for short) of the first is lower: 0.0885 for the first, 0.102 for the second.

First: O=C(O)c1ccc(-c2c[nH]c3ncc(-c4ccccc4)cc23)cc1C1CCCC1
Second: CS(=O)(=O)c1ccc(C(=O)Nc2ccc(Cl)c(-c3ccccn3)c2)c(Cl)c1 [Vismodegib (GDC-0449)]
The “growth inhibition” value of the first is higher: 0.173 for the first, 0.138 for the second.

First: CC(=O)c1c(C)c2cnc(Nc3ccc(N4CCNCC4)cn3)nc2n(C2CCCC2)c1=O
Second: CC[C@@H]1C(=O)N(C)c2cnc(Nc3ccc(C(=O)NC4CCN(C)CC4)cc3OC)nc2N1C1CCCC1
The “growth inhibition” value of the first is lower: -0.00616 for the first, 0.957 for the second.

First: CCN(CC)CCCCNc1ncc2cc(-c3cc(OC)cc(OC)c3)c(NC(=O)NC(C)(C)C)nc2n1
Second: Cc1cnc(Nc2ccc(OCCN3CCCC3)cc2)nc1Nc1cccc(S(=O)(=O)NC(C)(C)C)c1
The “growth inhibition” value of the first is lower: -0.0951 for the first, 0.122 for the second.

Compared with `CCC(C)(C)C(=O)O[C@H]1C[C@@H](C)C=C2C=C[C@H](C)[C@H](CC[C@@H]3C[C@@H](O)CC(=O)O3)[C@H]21` [Simvastatin (Zocor)], `CC[C@]1(O)C[C@H]2CN(CCc3c([nH]c4ccccc34)[C@@](C(=O)OC)(c3cc4c(cc3OC)N(C=O)[C@H]3[C@@](O)(C(=O)OC)[C@H](OC(C)=O)[C@]5(CC)C=CCN6CC[C@]43[C@@H]65)C2)C1` [Vincristine] is higher in “growth inhibition” value: -0.0186 for the first, 0.978 for the second.

First: CC[C@H](Nc1ncnc2[nH]cnc12)c1nc2cccc(F)c2c(=O)n1-c1ccccc1
Second: Cc1cn(-c2cc(NC(=O)c3ccc(C)c(Nc4nccc(-c5cccnc5)n4)c3)cc(C(F)(F)F)c2)cn1 [Nilotinib (AMN-107)]
The “growth inhibition” value of the first is higher: 0.287 for the first, -0.0418 for the second.

First: CC(C=CC(=O)NO)=CC(C)C(=O)c1ccc(N(C)C)cc1 (stereo not drawn) [Trichostatin A (TSA)]
Second: CC(C)(C)c1ccc(S(=O)(=O)/C=C/C#N)cc1
The “growth inhibition” value of the first is higher: 0.983 for the first, 0.565 for the second.

Going from `COc1ccc2c3n(c(=NC(=O)c4cccnc4)nc2c1OC)CCN3` to `COc1ccc(COc2cc3oc(=O)c4cc(C(C)O)ccc4c3cc2OC)cc1` (stereo not drawn) [Palomid 529], the “growth inhibition” value falls from 0.175 to 0.0227.

Going from `CNC(=O)c1cc(Oc2ccc(NC(=O)Nc3ccc(Cl)c(C(F)(F)F)c3)c(F)c2)ccn1` [Regorafenib (BAY 73-4506)] to `CCOc1ccc(Nc2nc(-c3c(C)nc4ccccn34)cs2)cc1`, the “growth inhibition” value rises from 0.291 to 0.978.

Compared with `CC(C)C[C@H](NC(=O)[C@H](Cc1ccccc1)NC(=O)c1cnccn1)B(O)O` [Bortezomib (Velcade)], `CCC[C@H](NC(=O)/C(C#N)=C/c1cccc(Br)n1)c1ccccc1` is lower in “growth inhibition” value: 0.987 for the first, 0.0599 for the second.

Going from `O=C1CN2Cc3c(ccc(Cl)c3Cl)N=C2N1` [Anagrelide] to `Cn1cc(C2=C(c3ccc(Cl)cc3Cl)C(=O)NC2=O)c2ccccc21`, the “growth inhibition” value falls from 0.117 to 0.0592.

First: Cc1cc(Nc2cc(N3CCN(C)CC3)nc(/C=C/c3ccccc3)n2)n[nH]1
Second: CO[C@@H](C(=O)N1Cc2[nH]nc(NC(=O)c3ccc(N4CCN(C)CC4)cc3)c2C1)c1ccccc1
The “growth inhibition” value of the first is lower: 0.00467 for the first, 0.469 for the second.

Going from `CCc1cc(Nc2nccc(-c3c(-c4ccc(OC)c(C(=O)Nc5c(F)cccc5F)c4)nc4ccccn34)n2)c(OC)cc1N1CCC(N2CCN(S(C)(=O)=O)CC2)CC1` to `COc1cc2nc(N3CCCN(C)CC3)nc(NC3CCN(Cc4ccccc4)CC3)c2cc1OC`, the “growth inhibition” value rises from 0.0173 to 0.247.

Compared with `O=C1CN2Cc3c(ccc(Cl)c3Cl)N=C2N1` [Anagrelide hydrochloride], `CCc1ccc(CCOc2ccc(CC3SC(=O)NC3=O)cc2)nc1` (stereo not drawn) [Pioglitazone (Actos)] is lower in “growth inhibition” value: 0.088 for the first, -0.0405 for the second.

Going from `O=C(NCCCNc1nc(Nc2cccc(NC(=O)N3CCCC3)c2)ncc1I)c1cccs1` to `C=CCn1c(=O)c2cnc(Nc3ccc(N4CCN(C)CC4)cc3)nc2n1-c1cccc(C(C)(C)O)n1`, the “growth inhibition” value rises from 0.302 to 0.926.

First: C#Cc1cccc(Nc2ncnc3cc(OCCOC)c(OCCOC)cc23)c1 [Erlotinib HCl]
Second: COc1cc2c(NC3CCN(C)CC3)nc(N3CCCN(C)CC3)nc2cc1OCCCN(C)C
The “growth inhibition” value of the first is higher: 0.704 for the first, -0.0136 for the second.

First: CN(C)c1ccccc1CN1CCCN(Cc2ccccc2N(C)C)C1c1ccncc1
Second: OCCn1cc(-c2ccc3c(c2)CC/C3=N\O)c(-c2ccncc2)n1
The “growth inhibition” value of the first is higher: -0.00158 for the first, -0.0611 for the second.

First: O=C(O)C1(C(=O)O)CCC1.[NH2-].[NH2-].[Pt+2] [Carboplatin]
Second: CCc1c2c(nc3ccc(OC(=O)N4CCC(N5CCCCC5)CC4)cc13)-c1cc3c(c(=O)n1C2)COC(=O)[C@]3(O)CC [Irinotecan HCl Trihydrate (Campto)]
The “growth inhibition” value of the first is lower: 0.0456 for the first, 0.928 for the second.

Going from `CC(C)(C#N)c1cc(Cn2cncn2)cc(C(C)(C)C#N)c1` [Anastrozole] to `Cn1cnc(N)c2ncnc1-2` [3-Methyladenine], the “growth inhibition” value rises from 0.0124 to 0.0603.
